# Results filed as inconclusive are left out. Entries that show only a call come without a potency. Values without a mark were called inactive. The source made the active and inactive calls. Unless noted, calls follow the shape of the dose curve; as a rule, active = well fitted curve in the direction sought with a large enough effect in the repeat runs; inconclusive = weak or mixed curves; inactive = no such curve, though single readings can be large; an effect the other way counts as inactive or inconclusive.
# What was measured:
# [1] = qHTS assay to identify small molecule antagonists of the retinoid acid receptor (RAR) signaling pathway - cell viability counter screen (AID 1159551); also: nearly all actives have a fitted effect of over 35% in size
# Outline: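 C3RL4 RARE-luciferase line; cpds + retinol 1 uM final, 6 h, 37 C/5% CO2; CellTiter-Glo ATP luminescence, 30 min RT.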
# [2] = qHTS assay to identify small molecule agonists of the retinoic acid receptor (RAR) signaling pathway (AID 1159553)
# Outline: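 RARE-luc C3RL4 cells; overnight attachment 37 C/5% CO2; compound (DMSO) 6 hr; luciferase reagent, 30 min RT; luminescence read-out.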
# [3] = qHTS assay to identify small molecule antagonists of the estrogen related receptor (ERR) signaling pathway from Tox21 library - cell viability counter screen (AID 1224834); also: nearly all actives have a fitted effect of over 30% in size; also: potency is read from the fitted curve at half-maximal effect
# Outline: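 Multiplexed viability counter screen in ERR cells: 17.5 h compound exposure at 37 C, CellTiter-Fluor added, 30 min at 37 C/5% CO2, fluorescence read.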
# [4] = qHTS assay to identify small molecule antagonists of the estrogen related receptor (ERR) signaling pathway - cell viability counter screen (AID 1224818); also: series mostly up to about 46 µM
# Outline: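 Fluorescence from CellTiter-Fluor, read 30 min after reagent addition at 37 C, measured viability of ERR cells exposed to compounds for 17.5 h. Cells had settled 6 h before dosing.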
# [5] = qHTS assay to identify small molecule antagonists of the estrogen related receptor signaling pathway with the pleiotropic PPARgamma coactivator (PGC) cell viability counter screen (AID 1224822; also: series mostly up to about 46 µM)
# Outline: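 Fluorescence read-out of CellTiter-Fluor after 30 min at 37 C; PGC/ERR cells, 2,000 per well, had been exposed to DMSO-dissolved compounds for 17.5 h following a 6 h pre-incubation.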
# [6] = qHTS assay to identify small molecule antagonists of the estrogen related receptor (ERR) signaling pathway (AID 1224819;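 also: luminescence from an ERR-driven luciferase reporter measured with One-Glo reagent; series mostly up to about 46 µM; nearly all actives have a fitted effect of over 50% in size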)
# Outline: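 Luminescence readout (One-Glo, 30 min, RT) of ERR cell line after 18 h compound exposure at 37 C; cells seeded 2,000/well, pre-incubated 6 h, compounds pinned from DMSO stocks.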
# [7] = qHTS assay to identify small molecule agonists of the estrogen related receptor (ERR) signaling pathway (AID 1224820)
# Outline: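 Luminescence readout (One-Glo, 30 min RT) from NTP-supplied ERR cell line exposed to compounds for 18 h at 37 C. Cells seeded 2,000 per well and pre-incubated 6 h before pin-tool compound transfer.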
# [8] = system: estrogen-related receptor alpha (ERRalpha) with PGC-1alpha coactivator, human; test: qHTS assay to identify small molecule antagonists of the estrogen related receptor signaling pathway with the pleiotropic PPARgamma coactivator (PGC) (AID 1224821; calls by dose curve;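 also: series mostly up to about 46 µM; lower luminescence signal means antagonism of PGC/ERR signalling; nearly all actives have a fitted effect of over 50% in size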)
# Outline: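 PGC/ERR reporter cells; 6 h pre-incubation 37 C/5% CO2; pin-tool compound in DMSO, 18 h 37 C; One-Glo added, 30 min RT; luminescence read. qHTS antagonist mode.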
# [9] = qHTS assay to identify small molecule agonists of the estrogen related receptor signaling pathway with the pleiotropic PPARgamma coactivator (PGC) (AID 1224823)
# Outline: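 Luminescence readout (One-Glo, 30 min RT) from PGC/ERR cell line treated 18 h at 37 C with pin-tool-delivered DMSO compound solutions; cells plated 6 h before dosing. Quantitative HTS format.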
smiles,measurement,setting,value
CCCCCCCCP(=O)(O)O,Potency,[1],inactive
same,Potency,[2],inactive
same,Potency,[3],inactive
CN1C(=O)CN=C(c2ccccc2)c2cc([N+](=O)[O-])ccc21,Potency,[1],inactive
same,Potency,[2],inactive
same,Potency,[3],inactive
C[C@]12C=CC3=C4CCC(=O)C=C4CC[C@H]3[C@@H]1CC[C@@H]2O,Potency,[1],inactive
same,Potency,[3],inactive
CC1(C)[C@H](C(=O)O[C@H](C#N)c2cccc(Oc3ccccc3)c2)[C@@H]1C=C(Br)Br,Potency,[1],inactive
same,Potency,[3],inactive
O=C(O)c1cc(Cl)ccc1Cl,Potency,[1],inactive
same,Potency,[2],inactive
same,Potency,[3],inactive
OCCSSCCO,Potency,[1],inactive
same,Potency,[3],inactive
COC1=CC(=O)O[C@@H](/C=C/c2ccc3c(c2)OCO3)C1,Potency,[1],inactive
same,Potency,[2],inactive
same,Potency,[3],inactive
O=C1NC(=O)C(=O)C(=O)N1,Potency,[1],inactive
same,Potency,[2],inactive
same,Potency,[3],inactive
COc1ccccc1N1CCNCC1,Potency,[1],inactive
same,outcome,[4],inactive
same,outcome,[5],inactive
same,Potency,[3],inactive
CCCBr,Potency,[1],inactive
same,Potency,[2],inactive
same,Potency,[3],inactive
O=C([O-])c1ccccn1.O=C([O-])c1ccccn1.O=C([O-])c1ccccn1.[Cr+3],Potency,[1],inactive
same,Potency,[3],inactive
CC(Oc1cc(Cl)c(Cl)cc1Cl)C(=O)O (stereo not drawn),Potency,[1],inactive
same,Potency,[2],inactive
same,Potency,[3],inactive
COP(=O)(OC)OC(Br)C(Cl)(Cl)Br (stereo not drawn),Potency,[1],inactive
same,Potency,[3],inactive
COc1cc(C[C@@H](C)N)c(OC)cc1Br,Potency,[1],inactive
same,Potency,[2],inactive
same,Potency,[3],inactive
O=C(Cc1ccccc1)OCCc1ccccc1,Potency,[1],inactive
same,Potency,[3],inactive
NNCCO,Potency,[1],inactive
same,Potency,[2],inactive
same,Potency,[3],inactive
CC(C)(C)c1ccc(CCOc2ncnc3ccccc23)cc1,Potency,[1],inactive
same,Potency,[2],inactive
same,Potency,[3],inactive
Cc1ncc(C[n+]2csc(CCO)c2C)c(N)n1,Potency,[1],inactive
same,Potency,[2],inactive
same,Potency,[3],inactive
CC[N+]1(C)CCCC(OC(=O)C(O)(c2ccccc2)c2ccccc2)C1 (stereo not drawn),Potency,[1],inactive
same,Potency,[2],inactive
same,Potency,[3],inactive
CCCCC#N,Potency,[1],inactive
same,Potency,[2],inactive
same,Potency,[3],inactive
O=C(O)C(Cl)(Cl)Br,Potency,[1],inactive
same,Potency,[2],inactive
same,Potency,[3],inactive
CC(C)OC(=O)Cc1ccccc1,Potency,[1],inactive
same,Potency,[3],inactive
Nc1ccccc1C(=O)OCC(O)CO (stereo not drawn),Potency,[1],inactive
same,Potency,[2],inactive
same,Potency,[3],inactive
CCC[N+](CCC)(CCC)CCC,Potency,[1],inactive
same,Potency,[2],inactive
same,Potency,[3],inactive
CC(C)(C)NCC(O)c1ccccc1Cl (stereo not drawn),Potency,[1],inactive
same,outcome,[4],inactive
same,outcome,[6],inactive
same,outcome,[7],inactive
same,outcome,[8],inactive
same,outcome,[5],inactive
same,outcome,[9],inactive
same,Potency,[3],inactive
NC(=O)CF,Potency,[1],inactive
same,Potency,[3],inactive
COc1ccc2c(c1OC)C(=O)O[C@H]2[C@@H]1c2cc3c(cc2CCN1C)OCO3,Potency,[1],inactive
same,outcome,[4],inactive
same,outcome,[5],inactive
same,Potency,[3],6.68 µM (active)
C[N+]1(CCC(C(N)=O)(c2ccccc2)c2ccccc2)CCCCC1,Potency,[1],inactive
same,Potency,[2],inactive
same,Potency,[3],inactive
CCC1(C2=NCCN2)Cc2ccccc2O1 (stereo not drawn),Potency,[1],inactive
same,outcome,[4],inactive
same,outcome,[6],inactive
same,outcome,[8],inactive
same,outcome,[5],inactive
same,outcome,[9],inactive
same,Potency,[3],inactive
O=C(O)c1cc(I)cc(I)c1I,Potency,[1],inactive
same,Potency,[2],inactive
same,Potency,[3],inactive
